Gal4-VP16 FLuc: VP16 counterscreen qHTS for inhibitors of ROR gamma transcriptional activity; actives 3.5% (n = 310,000); Potency, µM (series often up to 53.6 µM), most hits filed as inhibitors; AID 2546, 2010; Drosophila S2 Gal4-VP16 UAS-luciferase, luminescence, 20 h;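 note: Gal4-VP16 expression switched on by copper sulfate through the metallothionein promoter; nearly all actives have a fitted effect of over 50% in size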
MCF10A rerep: A quantitative high throughput screen for small molecules that induce DNA re-replication in MCF 10a normal breast cells; MCF 10A DNA re-replication, Hoechst nuclear intensity, 48 h; Potency, µM (top dose mostly 46.1 µM), actives largely listed as activators; actives 2.9% (n = 350,000); AID 624296, 2012; note: nearly all actives have a fitted effect of over 50% in size
Giardia killer: Small Molecules that selectively kill Giardia lamblia: qHTS | AID 540267, 2011 | Giardia lamblia trophozoite viability | activity change, % at 7.66 µM, hits read low | actives 0.15% (n = 340,000); in the data active = activity change below about -80%; inconclusive = between about -30% and that limit;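 note: parasites exposed to compound for two days anaerobically before the ATP read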
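Anaerobic 48 hrs incubation at 37 deg C of 100 trophozoites/well with test compounds; ATPLite 1-Step luminescence, 15-30 min RT, reports cellular ATP as viability.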
RORg inh: qHTS for inhibitors of ROR gamma transcriptional activity; Nuclear receptor ROR-gamma (Mus musculus), P51450; Drosophila S2 Gal4-RORgamma UAS-luciferase reporter, 20 h; Potency, µM (highest dose often 53.6 µM), actives largely listed as inhibitors; actives 5.4% (n = 310,000); note: nearly all actives have a fitted effect of over 60% in size
Target sequence (P51450 whole entry, looked up, the tested form may be a part): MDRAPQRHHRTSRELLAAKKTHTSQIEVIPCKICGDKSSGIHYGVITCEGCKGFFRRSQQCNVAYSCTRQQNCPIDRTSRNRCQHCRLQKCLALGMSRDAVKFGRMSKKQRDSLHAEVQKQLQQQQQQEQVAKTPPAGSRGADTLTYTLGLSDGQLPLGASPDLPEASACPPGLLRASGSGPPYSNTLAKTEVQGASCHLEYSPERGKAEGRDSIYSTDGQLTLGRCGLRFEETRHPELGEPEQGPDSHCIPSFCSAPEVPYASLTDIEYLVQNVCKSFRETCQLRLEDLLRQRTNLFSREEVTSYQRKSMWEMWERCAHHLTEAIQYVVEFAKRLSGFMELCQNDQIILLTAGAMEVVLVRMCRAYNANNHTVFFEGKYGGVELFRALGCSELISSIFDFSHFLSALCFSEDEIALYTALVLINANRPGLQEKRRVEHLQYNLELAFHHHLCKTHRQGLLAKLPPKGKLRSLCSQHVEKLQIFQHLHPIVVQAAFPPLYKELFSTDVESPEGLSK
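Drosophila S2 cells stably expressing Gal4-DBD/mouse RORγ fusion under metallothionein promoter plus UAS-luciferase; compound 1 h, then 700 uM CuSO4 induction for 20 h at ambient temperature; inhibition read as reduced luminescence.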
BCR signal inh: qHTS Assay to Find Inhibitors of Chronic Active B-Cell Receptor Signaling. actives 0.05% (n = 340,000). AID 493014, 2011. Potency, µM (top dose mostly 46.1 µM), actives largely listed as inhibitors. ABC-DLBCL IkBa-CBG/CBR reporter, luminescence ratio, 4 h; active = well fitted inhibition curve with a large enough effect in the signal ratio, with a control signal flat, not every such curve was filed as active; inconclusive = small, poorly fitted or top-dose-only effect, or effect the other way, or a change in a side signal; the % refers to the signal ratio
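TMD8 human ABC-DLBCL cells with doxycycline-inducible IκBα–green luciferase fusion and unfused red luciferase, in 0.5% FBS medium; compounds up to 46 uM, 4 h at 37C. Green/red luminescence ratio, filter-overlap corrected, fitted to concentration-response curves.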
SW480 rereplic: A quantitative high throughput screen for small molecules that induce DNA re-replication in SW480 colon adenocarcinoma cells; SW480 DNA re-replication, Hoechst DNA content imaging, 48 h; Potency, µM (top dose mostly 46.1 µM), actives largely listed as activators; actives 1.8% (n = 340,000); AID 624297, 2012; note: nearly all actives have a fitted effect of over 55% in size
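Quantitative HTS format with DMSO vehicle controls; 48 hr drug incubation at 37 C, then 40 min Hoechst staining and scanning imager measurement at 405 nm excitation.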
Numbers stand for hits; n = inactive; u = inconclusive; x = no result given; [ ] = dose if it differs, or a comment. Compounds with a hit are over-represented: about 8.3% of the library has one in this group of screens. Unless noted, calls come from the whole dose curve; as a rule, active = well fitted curve in the direction sought with a large enough effect; inconclusive = small, poorly fitted or top-dose-only effect, or another doubt; inactive = no such curve, though single readings can be large; an effect the other way counts as inactive or inconclusive.

SMILES	Gal4-VP16 FLuc	MCF10A rerep	Giardia killer	RORg inh	BCR signal inh	SW480 rereplic
Cc1ccc(-c2nc3cc(NC(=O)C(C)C)ccc3o2)cc1	n	n	n	n	u	n
COc1ccc(S(=O)(=O)N(Cc2ccccc2)Cc2nc3ccccc3c(=O)[nH]2)cc1	11.2µM	n	n	12.6µM	n	n
CCCn1c(/N=C/c2ccccc2O)nc2ccccc21	n	n	n	n	n	n
COc1ccc(-c2nnc(Nc3nc4c(OC)cccc4s3)o2)c(OC)c1	u	n	n	1.6µM	u	n
CC1(C)Cc2ccccc2C(Nn2cnnc2)=N1	n	n	n	n	n	n
C=CC[n+]1c(-c2ccc(OC)c(OC)c2)csc1NNC(=O)Nc1ccccc1	u	n	n	10µM	n	n
O=C(/C=C/c1ccco1)OCC1CCCN2CCCCC12 (centres undefined)	n	u	n	n	n	n
COc1cc(NC(=O)c2cc(-c3cccnc3)nc3ccc(Br)cc23)cc(OC)c1	n	16µM	n	u	n	n
CCOc1ccc(-n2c(=O)c3sccc3n(Cc3ccc(C)cc3)c2=O)cc1	n	n	n	n	n	n
O=C(N/N=C/c1c(Cl)cccc1Cl)c1ccccc1F	n	n	n	n	n	n
CCCC1(c2ccccc2)NC(=O)N(CC(=O)NCc2ccc(OC)cc2)C1=O (centres undefined)	n	n	n	n	n	n
Cc1ccc(NC(=S)NCCc2c[nH]c3ccccc23)cc1	20µM	n	n	7.9µM	n	n
O=C(OCCOc1ccccc1F)c1cccc(S(=O)(=O)N2CCOCC2)c1	x	n	n	x	n	u
NS(=O)(=O)c1ccc(NC(=O)Cc2c(F)cccc2Cl)cc1	n	n	n	n	n	u
CCOC(=O)c1ccc(NC(=S)NCCC2=CCCCC2)cc1	3.2µM	n	n	2.8µM	u	n
N/C(=N\OC(=O)c1cc([N+](=O)[O-])ccc1Cl)c1cccnc1	n	18µM	n	n	n	u
CC(C)Cn1c2c(c(=O)[nH]c1=O)C(C(F)(F)F)(C(F)(F)F)N=C(CCC1CCCCC1)N2	11µM	16µM	n	u	u	n
Cc1ccc(-n2cc(CCCCCCCCC(=O)O)nn2)cc1	n	n	n	n	n	n
CCCC(=O)NC1=C(Cl)C(=O)c2ccccc2C1=O	x	u	n	x	x	6.5µM
CC(C)(Oc1ccc(Cl)cc1)C(=O)OCn1nnc2ccccc2c1=O	2.5µM	n	n	u	n	n
CCS(=O)(=O)N1CCN(c2ccc(C(=O)NC3C4CC5CC(C4)CC3C5)cc2[N+](=O)[O-])CC1 (centres undefined)	n	n	n	u	n	n
CCN1C(=O)c2cccc3c(S(=O)(=O)N4CCNCC4)ccc1c23	x	u	n	x	n	6.5µM
O=C1C2=CC[C@H]3C(=O)N(Cc4ccc5c(c4)OCO5)C(=O)[C@@H]3[C@@H]2[C@H](O)[C@@H]2O[C@H]12	u	x	x	4.47µM	x	x
N#CCCOC1(C#CCN2CCCC2)CCCCC1	n	n	n	n	n	n
Cn1c2ccccc2c(=O)c2ccc(C#CC3(N)CCCCC3)cc21	n	u	n	n	u	u
SMILES	Gal4-VP16 FLuc	MCF10A rerep	Giardia killer	RORg inh	BCR signal inh	SW480 rereplic
O=C(OCC(=O)N1CCN(S(=O)(=O)c2ccc(Cl)cc2)CC1)c1cccc(OC(F)F)c1	x	n	n	x	n	n
COc1ccc(OC)c(Nc2nnc(C)c(=O)[nH]2)c1	n	n	n	n	n	n
Cc1ccc(-c2csc(/C=C3\SC(C)C(=O)N3CC(=O)Nc3ccccc3F)n2)cc1 (centres undefined)	n	18µM	n	n	n	n
CCN(CC)CCNCC1C(=O)O[C@@H]2C[C@@]3(C)CCC[C@H](C)C3=C[C@H]12 (some centres undefined)	n	u	n	n	u	n
CC(C)(C)c1ccc(C(=O)CCCN2CCC(OC(c3ccccc3)c3ccccc3)CC2)cc1	11µM	12µM	x	n[10 µM]	x	n
COc1ccc(Sc2nc(-c3ccccn3)ncc2OC)cc1	8.9µM	u	n	2.2µM	n	9.2µM
Cc1nc2ccc(C(=O)OCC(=O)N(C)c3ccccc3)cc2nc1C	x	n	n	x	u	n
Cc1occc1-c1nnc(SCC(=O)Nc2nc(C(C)(C)C)cs2)o1	u	15µM	n	u	n	u
Nc1no[n+]([O-])c1-c1ccccc1	n	n	n	n	n	n
O=C(N/N=C/c1c(F)c(F)c(F)c(F)c1F)c1cccc(S(=O)(=O)N2CCOCC2)c1	n	n[9.22 µM]	n	n	n	n
N#Cc1c(N)n(CCCN2CCOCC2)c2nc3ccccc3nc12	n	u	n	n	n	u
COc1ccc(CCn2c(-n3nc(C)cc3C)nc3c2c(=O)[nH]c(=O)n3C)cc1	x	1.6µM	n	x	x	u
CNC(=S)Nc1ccc(OC(F)(F)F)cc1	10µM	n	n	7.1µM	u	n
Cc1ccc(-n2nnnc2SCc2nc3sc(C)c(C)c3c(=O)[nH]2)cc1	u	n	n	11µM	n	n
C=CCn1c(-c2ccc(OC)c(OC)c2)n[nH]c1=S	u	n	n	3.2µM	n	n
C/C(Cl)=C\Cn1c(NCCc2ccccc2)nc2c1c(=O)n(C)c(=O)n2C	3.5µM	18µM	n	7.1µM	n	n
CCN1CCN(c2ccc(S(=O)(=O)N3CCCCC3)cc2NC(=O)COc2ccc(Cl)c(C)c2)CC1	n	n	n	0.1µM	n	16µM
O=C(O)c1ccc2c(=O)n3c(nc2c1)/C(=C/c1cccc(Cl)c1Cl)CC3	n	n	n	u	u	n
C/C(=N\NC(=O)c1cc2ccccc2cc1O)c1ccc(C)o1	u	u	n	8.91µM	n	u
COc1ccccc1-c1ccc(C(=O)O)o1	n	n	n	n	u	n
O=C(C1CC1)N1CCN(c2ccc([N+](=O)[O-])cc2-n2cccc2)CC1	n	u	n	n	n	u
CCn1c(C)nc2cc(C(=O)NNC(=S)Nc3ccc(Cl)cc3Cl)ccc21	u	n	n	n	n	n
COc1ccc(NC(=S)N(CCO)Cc2ccccc2)cc1	n	x	x	n	n	x

Screening results (PubChem BioAssay)
